Assay outcomes deposited in PubChem by National Center for Advancing Translational Sciences (NCATS).
HCMV inh = blocks human cytomegalovirus replication | 410,000 tested, 4.5% active | AID 1259415 | activity change, negative = inhibition, % at 57.5 µM | HFF cells, HCMV-luciferase reporter, 72 h; stronger effect = lower value; in the data active = activity change below about -60%; inconclusive = no clear call, values can overlap the other calls; inactive = above about -39%
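Steps: HFFs plated, 16 h 37C; compounds added; HCMV-luciferase added to MOI 1 PFU/cell; 72 h 37C; OneGlo reagent, 5 min room temperature; luminescence read, normalized to controls.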
Pf growth 96h = inhibits malaria parasite growth, 96 h. P. falciparum luciferase reporter growth, 96 h. Potency, µM (series often up to 28.7 µM), most hits filed as inhibitors. 320,000 tested, 6.9% active
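Two-generation exposure (96 h) targets delayed-death phenotype. Reporter parasites carrying integrated firefly luciferase, in red cells at 2% hematocrit and 0.05% parasitemia final, kept at 37 C, 5% CO2; luminescence loss indicates inhibition.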
Pf growth 48h = P. falciparum growth inhibition at 48 hours (one generation). AID 504832. Potency, µM (highest dose often 28.7 µM), actives largely listed as inhibitors. 310,000 tested, 5.9% active. P. falciparum luciferase growth in erythrocytes, 48 h
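Growth was read as firefly luciferase luminescence after a 48 h, 37 C, 5% CO2 exposure of compounds to reporter-bearing P. falciparum cultures (0.1% parasitemia, 2% hematocrit final) in Albumax-supplemented RPMI 1640.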
HCV inhibitor = inhibitors of hepatitis C virus infection. Huh7.5.1 HCVcc-Cre infection, luciferase reporter, 44 h. Potency, µM (top dose mostly 41.8 µM), actives largely listed as inhibitors. 340,000 tested, 3.4% active. AID 651820
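Cells (1,000/well) were plated 4 h before compound, then infected with HCVcc-Cre virus (~0.5 moi). After 44 h further culture, infection was read as luciferase luminescence following a 15 min substrate incubation at room temperature.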
Numbers stand for hits; – = inactive; ? = inconclusive; · = no result given; [ ] = another dose, or the depositor's remark. Compounds with a hit are over-represented: about 13% of the library has one in this group of screens. Unless noted, calls follow the shape of the dose curve; as a rule, active = well fitted inhibition curve with a large enough effect; inconclusive = small, poorly fitted or top-dose-only effect, or another doubt; inactive = no such curve, though single readings can be large or run the other way.

SMILES	HCMV inh	Pf growth 96h	Pf growth 48h	HCV inhibitor
CCOC(=O)c1c[nH]c2c3c(ccc2c1=O)CCCC3	–	?	0.33µM	?
CCOC(=O)C1=C(C)N=c2s/c(=C\c3ccc(OC(C)=O)c(OCC)c3)c(=O)n2C1/C=C/c1ccccc1 (stereo unspecified)	·	–	10µM	–
CCCCC(=O)Nc1cccc(-c2nc3ncccc3o2)c1	–	12µM	?	–
Cn1nnnc1SCSc1nnnn1C	–	–	–	–
CN(C)c1ccc(-c2cc([C@H]3[C@@H]4C=CCC[C@@]4(C)C(=O)N3Cc3ccccc3)ccc2F)cc1	–	?	?	–[8.37 µM]
Cc1cc(C)c2c(-n3cccc3)c(C(=O)NCCc3ccc(Cl)cc3)sc2n1	–	·	·	·
O=c1[nH]c(C2CCCN(S(=O)(=O)c3ccccc3Cl)C2)nc2c1nnn2Cc1ccc(OC(F)(F)F)cc1 (stereo unspecified)	–	·	·	·
O=C(Nc1cc(Cl)cc(Cl)c1)c1ccc(F)c(S(=O)(=O)NC2CCCC2)c1	–	·	·	·
CC1(C)C2CCC(C2)C1(C)NC(=O)CNCc1cccs1 (stereo unspecified)	–	–	–	–
Cc1cccc(N(C(=O)CNC(=O)c2ccco2)C(C(=O)NC2CCCC2)c2ccncc2)c1 (stereo unspecified)	–	?	–	–
O=C(c1cccc(S(=O)(=O)N2CCc3ccccc3C2)c1)N1CCN(c2ccc(O)cc2)CC1	-65	?	?	?
C=CC[n+]1c(-c2ccccc2)csc1NC(C)(C)C	–	14.7µM	10.4µM	–
CCO[C@@H]1OC(C(=O)NCc2ccccc2)=C[C@H](C2CCCCC2)[C@H]1CCCO	–	9.3µM	?	–
O=C(CSc1ncnc2scc(-c3ccccc3)c12)Nc1ccc(C(=O)O)cc1	–	–	–	–
O=C(CSc1nc(=O)n(Cc2cccnc2)c2c1CCC2)Nc1cccc(Cl)c1	–	·	·	·
COc1ccc2c(c1)[C@@H](NC(=O)OCc1ccccc1)[C@H](C)[C@@H](c1ccccc1)N2C(=O)Nc1ccc(C(F)(F)F)cc1	–	·	·	·
CCOC(=O)c1[nH]c2c(c1-c1ccc(OC)cc1)C(=O)CC(c1ccc(OC)c(OC)c1)C2 (stereo unspecified)	–	8.28µM	?	?
COc1cccc(-n2c(/C=C/c3ccccn3)nc3ccccc3c2=O)c1	?	–	?	–
COc1ccc(C)cc1NC(=O)N1CCC(CN2CCC(C)CC2)CC1	–	·	·	·
O=C(O)c1cc(=O)c2ccccc2[nH]1	–	–	–	–
COc1ccc(NC(=O)C2Cc3c(-c4ccc(Cl)cc4)ccnc3O2)cc1OC (stereo unspecified)	-78	·	·	·
COc1ccc(N(CC(=O)NCc2ccccc2Cl)S(=O)(=O)c2c(C)nn(C)c2C)cc1	–	·	·	·
O=C(O)c1cc[c]([Hg][Cl])cc1	·	5.2µM	5.9µM	?
c1sc2[n+](c1C13CC4CC(CC(C4)C1)C3)CCS2	-63.8	2.94µM	2.33µM	–
COc1ccc(OC)c(CN2CCN(CCc3ccccc3)C(CCO)C2)c1 (stereo unspecified)	–	13µM	–	–
SMILES	HCMV inh	Pf growth 96h	Pf growth 48h	HCV inhibitor
NC(=O)c1c(NC(=O)c2ccncc2)sc2c1CCCC2	–	–	–	13µM
O=C(O)c1cccc2c1C(=O)c1cc([N+](=O)[O-])cc([N+](=O)[O-])c1-2	–	·	·	·
CCC(C)C(=O)Nc1nc(C)c(-c2csc(Nc3ccccc3OC)n2)s1 (stereo unspecified)	–	12µM	9.3µM	?
C=CCn1c(C)cc(C(=O)CN2NS(=O)(=O)c3ccccc3C2=O)c1C	-74	–	–	?
COC(=O)c1ccc(OCC2c3cc(OC)c(OC)cc3CCN2C(=O)C(C)C)cc1 (stereo unspecified)	–	·	·	·
O=C(COc1ccc2ccc(=O)oc2c1)N1CCN(c2ccccc2)CC1	–	–	–	–
CCOC(=O)c1ccc(N2C(=O)c3n[nH]c(-c4ccco4)c3C2c2cccc(O)c2)cc1 (stereo unspecified)	–	·	·	·
CC(C)C(=O)Nc1nnc(SCC(=O)NCc2cccs2)s1	-92	?	–	–
CN(C)c1ccc(/C=C/c2ccc3ccccc3n2)cc1	·	?	–	?
CCC(=O)N1CCc2cc(S(=O)(=O)Nc3cc(C)ccc3OC)ccc21	–	·	·	·
COC(=O)C1Cc2c([nH]c3ccccc23)C(C(C)C)N1 (stereo unspecified)	·	1.3µM	–	?
Cn1c(/C(C#N)=C/c2ccc(C(F)(F)F)cc2)nc2ccccc21	–	·	·	·
COc1cc(CNc2ncnc3c2[nH]c2ccc(C)cc23)cc(OC)c1	-65	?	?	?
Cc1onc(-c2c(Cl)cccc2Cl)c1C(=O)NCc1ccccn1	–	2.1µM	–	–
CC(=O)NS(=O)(=O)c1ccc(NC(=O)c2cccc(S(=O)(=O)N3CCc4ccccc43)c2)cc1	–	–	–	–
Cc1ccc(C)c(S(=O)(=O)N2CCN(c3nc(CN4CCOCC4)nc4sc(C)c(C)c34)CC2)c1	–	12µM	12µM	?
CCCCN(C)CCCNC(=O)C1(O)c2ccccc2NC(=O)N1c1ccc(Cl)cc1 (stereo unspecified)	–	4.15µM	–[0.00184 µM]	–
O=C(O)Cn1cc(/C=C/[N+](=O)[O-])c2ccccc21	–	?	–	–
Cc1ccc(S(=O)(=O)CCc2nc3ccccc3n2CCC#N)cc1	-81	·	–	?
NC(=O)c1ccc(Cc2ncc(C(F)(F)F)cc2Cl)s1	–	5.2µM	–	?
COc1ccc(-c2cc(C(F)(F)F)n3nc(C(=O)Nc4sc5c(c4C(=O)OC(C)C)CCC(C)C5)cc3n2)cc1 (stereo unspecified)	–	·	·	·
Cc1ccc(NS(=O)(=O)c2ccc(N3CCN(c4ccc(O)cc4)CC3)c([N+](=O)[O-])c2)c(C)c1	-63.9	?	?	?
O=C(N/N=C/c1ccc2nccnc2c1)c1ccc(Br)cc1	–	–	?	–
Cc1cc(C)c2cc(C#N)c(NCCCNC(=O)c3cccnc3)nc2c1	–	·	·	·
Cc1c(C(=O)N(C)C)sc2c1c(=O)n(-c1ccc(F)cc1)c(=O)n2Cc1ccccc1C#N	–	·	·	·
COc1cc(COc2ccc3c(C)c(Cc4ccccc4)c(=O)oc3c2C)cc(OC)c1OC	–	1.9µM	?	6.3µM
Cc1cc(=O)[nH]c2nnc(SCCC(C)C)n12	–	·	·	·
